According to PubChem BioAssay (NCI):
Compounds without any hit were thinned out: in the full panel of roughly 83,000, 20% have a hit.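 The endpoint reported here, percent growth, reads 100 for growth as untreated, 0 for no net growth and -100 for all cells dead.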 Calls of active or inactive are those of the source. How the source made its calls: active means growth percent below 10; inactive means the rest.

Assays:
Assay in all cases: NCI-60 one-dose screen, 48 h (100 = growth as untreated, 0 = no growth, -100 = all killed)
Conditions in all cases: 10 µM
786-0 renal = tested on: 786-0 renal
MALME-3M melanoma = tested on: MALME-3M melanoma
UACC-257 melanoma = tested on: UACC-257 melanoma
SN12C renal = tested on: SN12C renal
TK-10 renal = tested on: TK-10 renal
ACHN renal = tested on: ACHN renal
CAKI-1 renal = tested on: CAKI-1 renal
A498 renal = tested on: A498 renal
RPMI-8226 leukemia = tested on: RPMI-8226 leukemia
OVCAR-8 ovarian = tested on: OVCAR-8 ovarian
OVCAR-4 ovarian = tested on: OVCAR-4 ovarian
SK-OV-3 ovarian = tested on: SK-OV-3 ovarian
IGROV1 ovarian = tested on: IGROV1 ovarian
OVCAR-3 ovarian = tested on: OVCAR-3 ovarian
BT-549 breast = tested on: BT-549 breast
MDA-MB-435 melanoma = tested on: MDA-MB-435 melanoma
MCF7 breast = tested on: MCF7 breast
HCT-116 colon = tested on: HCT-116 colon
HCC-2998 colon = tested on: HCC-2998 colon
KM12 colon = tested on: KM12 colon

Measured: growth

C[C@H]1[C@@H](CC(=O)N[C@@H](Cc2coc3ccccc23)B(O)O)O[C@@H]2OC3(C)CC[C@H]4[C@H](C)CC[C@@H]1[C@@]24OO3
inactive: 786-0 renal 16.5% | TK-10 renal 16.5% | ACHN renal 13.2% | CAKI-1 renal 25.2% | A498 renal 36.6% | OVCAR-4 ovarian 18.3% | MCF7 breast 12%
active: MALME-3M melanoma -60% | UACC-257 melanoma -41% | SN12C renal -78.6% | RPMI-8226 leukemia -7.66% | OVCAR-8 ovarian -6.75% | SK-OV-3 ovarian -22.9% | IGROV1 ovarian -16.1% | OVCAR-3 ovarian -14.9% | BT-549 breast -92% | MDA-MB-435 melanoma -53.8% | HCT-116 colon -85.3% | HCC-2998 colon -97.2% | KM12 colon -20.4%

C=CCN=C([Se])NC(=O)c1ccc2c(c1)OCO2
inactive: 786-0 renal 85.8% | MALME-3M melanoma 110% | UACC-257 melanoma 102% | SN12C renal 81.5% | TK-10 renal 120% | ACHN renal 111% | CAKI-1 renal 118% | A498 renal 82.5% | RPMI-8226 leukemia 105% | OVCAR-8 ovarian 61.1% | OVCAR-4 ovarian 108% | SK-OV-3 ovarian 45.1% | IGROV1 ovarian 75.6% | OVCAR-3 ovarian 112% | BT-549 breast 104% | MDA-MB-435 melanoma 96.6% | MCF7 breast 102% | HCT-116 colon 43.6% | HCC-2998 colon 92.4% | KM12 colon 41.1%

CC1=C(C=O)C2=C(C)C3(CC3)[C@@](C)(O)C(=O)C2=C1
inactive: UACC-257 melanoma 73.8% | SN12C renal 44.2% | TK-10 renal 53.6% | CAKI-1 renal 31.7% | RPMI-8226 leukemia 17.1% | OVCAR-4 ovarian 44.5% | IGROV1 ovarian 53.6% | MCF7 breast 14% | HCC-2998 colon 17.2% | KM12 colon 16.3%
active: 786-0 renal -38.7% | MALME-3M melanoma 1.71% | ACHN renal -61.1% | A498 renal -30.3% | OVCAR-8 ovarian -25.3% | SK-OV-3 ovarian -3.31% | OVCAR-3 ovarian -9.94% | BT-549 breast -14.5% | MDA-MB-435 melanoma -35.2% | HCT-116 colon -34.7%
